Assay results published in PubChem BioAssay (NCI).
About 79,000 compounds went through this panel and 15% of them were active in at least one assay; those are over-represented in the sample as a whole. Cut-off read from the data, not from the text of the source: active = growth inhibition above about 70%; inactive = the rest.

Legend:
[1] = NCI Yeast Anticancer Drug Screen. Data for the rad50 strain (AID 155);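 note: 0% = growth of vehicle-only cultures of the same strain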; conditions: S. cerevisiae rad50 strain growth inhibition; at 50.0 µM; hits give high values
In short: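 Yeast carrying a defined DNA repair defect were exposed to test compounds, and growth was compared with vehicle-treated controls to give percent inhibition.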

[2] = NCI Yeast Anticancer Drug Screen. Data for the mec2-1 strain (AID 157); conditions: S. cerevisiae mec2-1 strain, at 50.0 µM, hits give high values
In short: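 Strain: mec2-1 (DNA repair/cell cycle alteration). Compound exposure, then growth measured; inhibition expressed relative to vehicle.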

[3] = NCI Yeast Anticancer Drug Screen. Data for the sgs1 mgt1 strain (AID 161);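 note: 0% = growth of cultures given vehicle only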; conditions: S. cerevisiae sgs1 mgt1 strain, at 50.0 µM, hits give high values
In short: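 Mutant yeast exposed to compound; growth scored against vehicle-only wells.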

[4] = NCI Yeast Anticancer Drug Screen. Data for the cln2 rad14 strain (AID 165);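 note: 0% = growth equal to vehicle treated cultures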; conditions: S. cerevisiae cln2 rad14 strain, at 50.0 µM, hits give high values
In short: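 Compounds are applied to the cln2 rad14 yeast strain, and growth is then compared with that of vehicle-treated cultures to give inhibition.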

[5] = NCI Yeast Anticancer Drug Screen. Data for the bub3 strain (AID 167); conditions: S. cerevisiae bub3 mutant strain, at 50.0 µM, hits give high values
In short: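 Compounds were applied to a genetically altered yeast strain carrying a cell-cycle control defect. Growth inhibition was scored against vehicle-treated controls.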

[6] = NCI Yeast Anticancer Drug Screen. Data for the mlh1 rad18 strain (AID 175); conditions: S. cerevisiae mlh1 rad18 strain growth inhibition; at 50.0 µM; hits give high values
In short: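 Read-out is yeast growth inhibition, calculated against vehicle-only controls. The compound was applied to a strain engineered with DNA damage repair alterations.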

Measured: growth inhibition

CC(C)c1ccccc1N1C(=O)CC(Sc2ccccc2N)C1=O (stereo unspecified)
inactive: [1] -5.45% | [2] -12.8% | [3] -9.25% | [4] -28.6% | [5] 0.15% | [6] 3.8%

O=C(C[n+]1ccccc1)c1cc2c(c3ccccc13)CCCC2
inactive: [1] 3.3% | [2] -3.2% | [3] 36.3% | [4] 20.8% | [5] -4.6% | [6] 19.5%

N#CCCN(CCC#N)c1ccc(/C=C2\N=C(c3cc([N+](=O)[O-])ccc3Cl)N(S(=O)(=O)c3ccccc3)C2=O)cc1
inactive: [1] 23.2% | [2] 16.3% | [3] 3.5% | [4] -47.4% | [5] -1.35% | [6] 28.1%

O=C(O)c1cnc2c(ccc3[nH]cccc32)c1=O
inactive: [1] -7.3% | [2] -33.8% | [3] -9% | [4] 15.6% | [5] 19.6% | [6] -2.8%

NCCC1([N+](=O)[O-])CCNCC1
inactive: [1] 1.9% | [2] -7.2% | [3] -6.15% | [4] -14.7% | [5] -5.3% | [6] 14.6%

Cc1sc2c(c1C)/C(=N\O)c1cccn1-2
inactive: [1] -0.05% | [2] -3.4% | [3] 34% | [4] 26% | [5] 14.4% | [6] -11.6%

Cc1ccc2nc(C)cn2c1
inactive: [1] -0.05% | [2] 7.7% | [3] -1.15% | [4] 14.3% | [5] 10.7% | [6] 2.3%

CC(COc1ccc(Cl)cc1)OS(=O)(=O)CCCl (stereo unspecified)
inactive: [1] 14.3% | [2] 13% | [3] -16.1% | [4] -16.1% | [5] -1.1% | [6] -4.65%

CC/C(C=O)=C\NC(=O)Nc1ccccc1
inactive: [1] 9.35% | [2] -21.6% | [3] 0.8% | [4] -22.9% | [5] -26.6% | [6] 1.1%

NC(=O)C1CCN(S(=O)(=O)c2ccccc2)CC1
inactive: [1] -0.85% | [2] -9.1% | [3] 8.55% | [4] -37.6% | [5] -1.5% | [6] -18.4%

CC(=O)CC(C)(C)S(=O)(=O)Cc1ccccc1
inactive: [1] -3.4% | [2] 11.2% | [3] 6.9% | [4] -5.85% | [5] 19.4% | [6] 6.3%

COc1ccc([N+](=O)[O-])cc1N=NN(C)C
inactive: [1] -1.9% | [2] -11.7% | [3] -10.8% | [4] -6.3% | [5] -5.8% | [6] -8.45%

CC(C)(N)C(=O)N[C@@H]1C(=O)N2[C@@H]1SC(C)(C)[C@@H]2C(=O)O
inactive: [1] 8.4% | [2] 3.55% | [3] -19.2% | [4] -0.95% | [5] 5.9% | [6] 4%

COC(=O)C(c1ccccc1)C(SCc1ccccc1)c1ccccc1 (stereo unspecified)
inactive: [1] 2.85% | [2] 1.15% | [3] -18.9% | [4] 0.95% | [5] -7.15% | [6] 4.7%

CCOCc1cnc(SC)nc1N
inactive: [1] -0.75% | [2] 7.35% | [3] -9.45% | [4] -0.25% | [5] -0.15% | [6] -14.4%

CC(=O)OC(NC(=O)c1cc(C)cc(C)c1)c1ccncc1 (stereo unspecified)
inactive: [1] -2.05% | [2] -3.05% | [3] -0.75% | [4] -8.1% | [5] 4.6% | [6] 1.25%

NC(=O)C1=CC2C3C=CC2(O)C(=O)OC3O1 (stereo unspecified)
inactive: [1] -15.3% | [2] -28.6% | [3] -12.6% | [4] 3.2% | [5] -22.9% | [6] -11.1%

Clc1ccc(OCCBr)cc1
inactive: [1] 39.2% | [2] 27.9% | [3] 29.4% | [4] 19.9% | [5] 3.8% | [6] 25.6%

O=C1c2ccccc2C(=O)N1CCc1ccccc1
inactive: [1] -12.1% | [2] 7% | [3] -6.9% | [4] -36% | [5] 16.6% | [6] 14.1%

O=C(/C(=C/c1ccccc1)N1CCOCC1)c1cccc2ccccc12
inactive: [1] 18.9% | [2] -2.15% | [3] 17.1% | [4] 14.7% | [5] 21.4% | [6] 19.9%

COC(=O)C1(CC(=O)C(c2ccccc2)c2ccccc2)NC(=S)NC(=O)C1C#N (stereo unspecified)
inactive: [1] 5.6% | [2] 4.65% | [3] -12.8% | [4] -2.7% | [5] 0.55% | [6] -8.9%

CCO/N=C(/N)c1ncn(Cc2ccccc2)c1NCC(OCC)OCC
inactive: [1] -26.4% | [2] 1.15% | [3] -4.2% | [4] 22.2% | [5] -1% | [6] -16.9%

COc1ccc(NC(=S)NN)cc1
inactive: [1] 2.95% | [2] -7.75% | [3] 18.9% | [4] -6% | [5] 13.9% | [6] 6.2%

COc1cc(NS(C)(=O)=O)ccc1Nc1c2ccccc2nc2c1[nH]c1ccc(NC3OC(CO)C(O)C(O)C3O)cc12 (stereo unspecified)
inactive: [1] 53.8% | [2] -4.9% | [3] 3.35% | [4] 0.2% | [5] -26.3% | [6] -27.6%

CCOC(=O)Oc1ccc(C(=O)Oc2ccccc2)cc1OC
inactive: [1] 18.1% | [2] 4.1% | [3] 12.9% | [4] -48.8% | [5] 42.1% | [6] 10%

CC(=O)CCCC(CC(C)O)[Si](C)(C)C (stereo unspecified)
inactive: [1] -43.6% | [2] -19.4% | [3] -1.05% | [4] -14.2% | [5] -8.45% | [6] -23.6%

C/C(=N/NC(N)=S)c1ccc2ccccc2c1
inactive: [1] 17.4% | [2] 17.1% | [3] 43.8% | [4] 17.2% | [5] 28.9% | [6] 29.4%

O=C(O)c1ccccc1SC(Sc1ccccc1C(=O)O)c1ccc2c(c1)OCO2
inactive: [1] 11.3% | [2] -11.9% | [3] 2.85% | [4] -11.6% | [5] 33.6% | [6] 28%

NC(=S)N/N=C\c1ncccc1OCc1cccc(N)c1
inactive: [1] 32.3% | [2] 46.9% | [3] 42% | [4] 5.6% | [5] 37.4% | [6] 29.2%

COc1ccc(/C(Cl)=C(\C=O)c2ccc(OC)c(OC)c2)cc1OC
inactive: [1] 21.9% | [2] 4.5% | [3] -0.3% | [4] -17.1% | [5] -3% | [6] -13.1%

NC(CSS(=O)(=O)O)C(=O)O (stereo unspecified)
inactive: [1] 3.05% | [2] -2.4% | [3] -1.55% | [4] -31.9% | [5] -12.8% | [6] 2.6%

CC(C)(C)CC(C)(C)c1ccc(OCCOc2ccc(C(=O)NCCNC(=O)c3ccc4ccccc4c3O)cc2N)cc1
inactive: [1] -13% | [2] -5.25% | [3] 3.85% | [4] 26.4% | [5] -7.1% | [6] -16.6%

Cc1c(C)c(Cl)c(C)c(C(Cl)(Cl)Cl)c1C
inactive: [1] 0.85% | [2] -1.3% | [3] 2.05% | [4] 12.2% | [5] -0.65% | [6] -6.25%

O=C1c2ccccc2C(C(c2ccccc2)c2ccccc2)c2ccccc21
inactive: [1] -22% | [2] -18.6% | [3] -28.9% | [4] 8.45% | [5] 5.25% | [6] -14%

CN1C(=O)C(Cl)(C#N)C(c2ccccc2)N(C)C1c1ccccc1 (stereo unspecified)
inactive: [1] 5.7% | [2] 8.05% | [3] 18% | [4] -37.9% | [5] 39.4% | [6] 20.1%

C=CCNC(=O)CN(CC(=O)OC)C1CCCCC1N(CC(=O)OC)CC(=O)OC (stereo unspecified)
inactive: [1] -8.3% | [2] -6.6% | [3] -1.8% | [4] 6.75% | [5] 2% | [6] 1.75%

Cc1cc(C)c(Br)c(C)c1
inactive: [1] 1.55% | [2] 0.45% | [3] -2% | [4] -20.2% | [5] -4.95% | [6] -12.7%

O=C1CN(c2ccccc2)C(=O)CN1/N=C/c1ccc[nH]1
inactive: [1] -27.4% | [2] -7.55% | [3] -4.9% | [4] -21.4% | [5] -7.7% | [6] -13.4%

CN(C)CCCN=c1c2ccccc2n(C)c2[nH]c(=O)n(C)c(=O)c12
inactive: [1] -32.1% | [2] -0.75% | [3] -16.2% | [4] -9.2% | [5] 0.05% | [6] -6.85%

CCOC(=O)C(C(=O)OCC)=c1sc(=C(C(=O)OCC)C(=O)OCC)s1
inactive: [1] 20.2% | [2] 7.8% | [3] 17.1% | [4] 5.05% | [5] -2.5% | [6] 9.3%

Cc1cc(S(N)(=O)=O)c2ncccc2c1
inactive: [1] 1.8% | [2] -3.5% | [3] 2.35% | [4] -33.1% | [5] -8.4% | [6] -3.2%
